Reference: PubChem BioAssay (NCATS)
Results filed as inconclusive are left out. The source made the active and inactive calls. The call rests on the fitted dose curve; in most records, active means well fitted curve in the direction sought with a large enough effect; inconclusive means small, poorly fitted or top-dose-only effect, or another doubt; inactive means no such curve, though single readings can be large; an effect the other way counts as inactive or inconclusive. Where a SMILES comes first, the peptide text is derived from it. Bridges are numbered along the chain shown (N, C = ends). [ ]: non-standard residue; d: D form. hArg = N=C(N)NCCCC[C@H](N)C(=O)O; Mpa = O=C(O)CCS

Assays:
MKL-2 = assay: qHTS assay to identify novel small-molecules to repurpose for Merkel cell carcinoma treatment (AID 1296009); conditions: MCC and control cell lines, CellTiter-Glo viability, 72 h; series mostly up to 46 µM; further: nearly all actives have a fitted effect of over 60% in size
Outline: (§1)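 After compound transfer in DMSO, plates were kept 72 hr at 37 degree celsius. Luminescent ATP signal from CellTiter-Glo served as viability measure, normalized against DMSO and no-cell controls.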

UISO = assay: as above; conditions: MCC and control cell lines, CellTiter-Glo viability, 72 h; series mostly up to 46 µM
Outline: as §1

WaGa = assay: as above; conditions: MCC and control cell lines, CellTiter-Glo viability, 72 h; series mostly up to 46 µM
Outline: as §1

C33A = assay: Primary qHTS to identify gynecologic anti-cancer compounds using libraries of approved drugs and bioactive compounds (AID 1345084); conditions: Gynecologic cancer cell panel viability, ATPlite luminescence, 48 h; series mostly up to 57.5 µM; further: nearly all actives have a fitted effect of over 55% in size
Outline: (§2)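 Cells, 1,000 per well, plated 16 h, then exposed 48 h at 37 C to compounds. Viability by ATPlite luminescence after 15 min at room temperature.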

CAOV3 = assay: as above; conditions: Gynecologic cancer cell panel viability, ATPlite luminescence, 48 h; series mostly up to 57.5 µM
Outline: as §2

CASKI = assay: as above; conditions: Gynecologic cancer cell panel viability, ATPlite luminescence, 48 h; series mostly up to 57.5 µM
Outline: as §2

Es-2 = assay: as above; conditions: Gynecologic cancer cell panel viability, ATPlite luminescence, 48 h; series mostly up to 57.5 µM
Outline: as §2

HeLa = assay: as above; conditions: Gynecologic cancer cell panel viability, ATPlite luminescence, 48 h; series mostly up to 57.5 µM
Outline: as §2

Hek293T = assay: as above; conditions: Gynecologic cancer cell panel viability, ATPlite luminescence, 48 h, control line for the selectivity index; series mostly up to 57.5 µM
Outline: as §2

Measured: activity change, negative = cytotoxicity
On the % scale 0 is the no-effect control and ±100 the full control effect.

Cc1cc(C)c(NC(=O)CN(CC(=O)O)CC(=O)O)c(C)c1Br
inactive: all assays above

Nc1c2c(nc3c1CCC3)CCCC2
inactive: all assays above

COc1cc(C(=O)NCCCCCC(=O)O)cc(OC)c1OC
inactive: all assays above

O=c1[nH]c(=O)c2ccccc2o1
inactive: all assays above

Cc1ccc(S(=O)(=O)NC(=O)NC2CCCCCCC2)cc1
inactive: all assays above

Cn1cc(C(=O)[C@@H]2CCc3nc[nH]c3C2)c2ccccc21
inactive: all assays above

CC(C)C[C@@H](N)C(=O)O
inactive: all assays above

O=C(O)Cc1cn(-c2ccccc2)nc1-c1ccc(Cl)cc1
inactive: all assays above

C[C@@H](c1ncncc1F)C(O)(Cn1cncn1)c1ccc(F)cc1F (some centres undefined)
inactive: all assays above

NNC(=O)CP(=O)(c1ccccc1)c1ccccc1
inactive: all assays above

Cc1ccc2c(c1)c1c3n2CCNC3CCC1 (centres undefined)
inactive: all assays above

CN(C/C=C/C#CC(C)(C)C)Cc1cccc2ccccc12
inactive: all assays above

CCCCCCCC(=O)OCC(O)CO (centres undefined)
inactive: all assays above

COc1ccc(Cc2cnc(N)nc2N)cc1OC
inactive: all assays above

CCOC(=O)c1cccnc1
inactive: all assays above

O=C(NCN1CCOCC1)c1cnccn1
inactive: all assays above

COc1cc(O)cc(O)c1
inactive: all assays above

C=CCNC(N)=S
inactive: all assays above

O=C(NCC(O)CO)c1c(I)c(C(=O)NCC(O)CO)c(I)c(N(CCO)C(=O)CO)c1I (centres undefined)
inactive: all assays above

CC[C@H](C)[C@H](N)C(=O)O
inactive: all assays above

CCN(CC)CC1CCCCN1CC(=O)N1c2ccccc2C(=O)Nc2cccnc21 (centres undefined)
inactive: all assays above

CN1C[C@@H]2C[C@H]1CN2c1cc2c(cc1F)c(=O)c(C(=O)O)cn2C1CC1
not listed: CAOV3
inactive: all other assays above

COC(=O)c1ccccc1C(=O)c1ccc(OCCN2CCCCC2)cc1
not listed: CAOV3
inactive: all other assays above

CC1(C)S[C@@H]2[C@H](NC(=O)C(C(=O)O)c3ccccc3)C(=O)N2[C@H]1C(=O)O (some centres undefined)
not listed: CAOV3
inactive: all other assays above

NC(N)=NCCN1CCCCCCC1
inactive: MKL-2 3.8% [at 0.597 µM] | UISO 18% [at 0.597 µM] | WaGa 12.9% [at 0.597 µM] | C33A 9.99% [at 0.462 µM] | CASKI -2.55% [at 0.462 µM] | Es-2 -4.19% [at 0.462 µM] | HeLa 0.1% [at 0.462 µM] | Hek293T -4.03% [at 0.462 µM]

CCOc1ccc(C(=O)OCCN(CC)CC)cc1
not listed: CAOV3
inactive: all other assays above

Cc1c(Cn2ccnc2)c2ccccc2n1CCC(=O)O
not listed: CAOV3
inactive: all other assays above

O=C1C(c2[nH]c3ccccc3c2O)=Nc2ccccc21
not listed: UISO
inactive: all other assays above

OC[C@@H](O)[C@@H](O)[C@H](O)[C@H](O)CO
not listed: CAOV3 | Hek293T
inactive: all other assays above

CCS(=O)(=O)CCn1c([N+](=O)[O-])cnc1C
not listed: CASKI
inactive: all other assays above

NC(=O)[C@@H]1CSSCCC(=O)N[C@@H](CCCCN=C(N)N)C(=O)NCC(=O)N[C@@H](CC(=O)O)C(=O)N[C@@H](Cc2c[nH]c3ccccc23)C(=O)N2CCC[C@H]2C(=O)N1 ([Mpa][hArg]GDWPC-NH2; disulfide 1-7)
not listed: CAOV3
inactive: all other assays above

CCCCCCCCCCCCCCCCC(C(=O)O)C(O)(CC(=O)O)C(=O)O (centres undefined)
not listed: CAOV3 | Hek293T
inactive: all other assays above

NC(=O)CC[C@@H](N)C(=O)O
not listed: CAOV3
inactive: all other assays above

CC1CCN(CCCC(=O)c2ccc(F)cc2)CC1
inactive: all assays above

COCC(=O)Nc1c(I)c(C(=O)NCC(O)CO)c(I)c(C(=O)N(C)CC(O)CO)c1I (centres undefined)
not listed: Es-2
inactive: all other assays above

NC(=O)CCCCC1CCSS1 (centres undefined)
not listed: CAOV3
inactive: all other assays above

COc1ccc(O)cc1
not listed: MKL-2
inactive: all other assays above

CC(=O)NS(=O)(=O)c1ccc(N)cc1
not listed: CAOV3
inactive: all other assays above

C1CCN2C[C@@H]3C[C@@H](CN4CCCC[C@@H]34)[C@H]2C1
not listed: CAOV3
inactive: all other assays above

CCc1nnc(NS(=O)(=O)c2ccc(N)cc2)s1
not listed: CAOV3
inactive: all other assays above

CCN(CC)CCOC(=O)C(c1ccccc1)c1ccccc1
not listed: CAOV3
inactive: all other assays above

CCC(C)(CN(C)C)OC(=O)c1ccccc1 (centres undefined)
not listed: CAOV3
inactive: all other assays above

CC(=O)N[C@@H](Cc1ccc(O)cc1)C(=O)O
not listed: CAOV3
inactive: all other assays above

CC(=O)N[C@@H](CC(C)C)C(=O)O
not listed: CAOV3
inactive: all other assays above

O=C(/C=C/c1ccc(O)c(O)c1)O[C@@H]1C[C@@](OC(=O)/C=C/c2ccc(O)c(O)c2)(C(=O)O)C[C@@H](O)[C@@H]1O
not listed: CAOV3
inactive: all other assays above

O=C(O)c1ccc(OCCCOc2ccc(C(=O)O)cc2)cc1
not listed: CAOV3
inactive: all other assays above

CNCc1ccccc1
not listed: CAOV3
inactive: all other assays above

CC(=O)Nc1ccc(C(=O)O)cc1
not listed: CAOV3
inactive: all other assays above

Cc1ccccc1N=Nc1ccc(N=Nc2c(O)ccc3ccccc23)c(C)c1
not listed: UISO
inactive: all other assays above

CC(=O)OCC(=O)[C@@]1(O)CC[C@H]2[C@@H]3CCC4=CC(=O)C=C[C@]4(C)[C@@]3(F)[C@@H](O)C[C@@]21C
not listed: CAOV3
inactive: all other assays above

CCCOC(=O)c1ccc(N)cc1
not listed: CASKI
inactive: all other assays above

C/C(=C(\CCO)SS/C(CCO)=C(\C)N(C=O)Cc1cnc(C)nc1N)N(C=O)Cc1cnc(C)nc1N
not listed: CAOV3
inactive: all other assays above

CC1CC(OC(=O)c2ccccc2O)CC(C)(C)C1 (centres undefined)
not listed: MKL-2
inactive: all other assays above
